Values joined by “and” are separate entries in the source; they are usually repeats but may differ in a detail not shown here. Equal values may be shown once. The campaign covered roughly 5,500 compounds. About 2,000 (36%) were called active. Roughly 18% stayed inconclusive and do not appear here. No stated cut-off is given here; in the data, active means normalized growth mostly below about 0.91 (no sharp cut-off); inconclusive means no clear call, values can overlap the other calls; inactive means mostly above about 0.92. This is one part of the list.
Assay: chemical genetic growth profiling, strain panel (AID 1159580);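 further: tested at 20 µM; growth read once vehicle control cultures reached saturation at 30 °C; 1 = growth at the plate median or of vehicle wells; lower values mean less growth of the strain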
Details: S. cerevisiae deletion strains, growth OD

Measured: normalized growth

CCN(CCO)CCCC(C)Nc1ccnc2cc(Cl)ccc12 (configuration not stated)
inactive: locus YAL013W, strain DEP1, hits give low values 1.01 | locus YAL021C, strain ccr4, hits give low values 1.03 | locus YAL026C, strain drs2, hits give low values 1 | locus YAL030W, strain snc1, hits give low values 0.997 | locus YBL061C, strain skt5, hits give low values 1 | locus YBR009C, strain hhf1, hits give low values 1.01 | locus YBR021W, strain FUR4, hits give low values 1 | locus YBR023C, strain chs3, hits give low values 0.998 | locus YBR171W, strain sec66, hits give low values 1.01 | locus YBR229C, strain ROT2, hits give low values 0.991 | locus YBR231C, strain swc5, hits give low values 1.01 | locus YBR279W, strain paf1, hits give low values 1.01 | locus YCL011C, strain gbp2, hits give low values 1 | locus YCL016C, strain dcc1, hits give low values 1 | locus YCL029C, strain bik1, hits give low values 1.01 | locus YCL061C, strain MRC1, hits give low values 0.993 | locus YCL069W, strain vba3, hits give low values 0.998 | locus YCR088W, strain abp1, hits give low values 0.997 | locus YDL005C, strain med2, hits give low values 0.994 | locus YDL035C, strain GPR1, hits give low values 1.02 | locus YDL040C, strain nat1, hits give low values 0.999 | locus YDL074C, strain BRE1, hits give low values 1.01 | locus YDL101C, strain DUN1, hits give low values 1.02 | locus YDL134C, strain PPH21, hits give low values 1 | locus YDL185W, strain tfp1, hits give low values 1.01 | locus YDL192W, strain arf1, hits give low values 1.01 | locus YDR001C, strain nth1, hits give low values 1 | locus YDR069C, strain doa4, hits give low values 1.01 | locus YDR101C, strain arx1, hits give low values 1.02 | locus YDR137W, strain rgp1, hits give low values 0.978 | locus YDR150W, strain NUM1, hits give low values 1.01 | locus YDR159W, strain sac3, hits give low values 0.999 | locus YDR162C, strain NBP2, hits give low values 1.01 | locus YDR195W, strain ref2 1 | locus YDR297W, strain sur2, hits give low values 1.01 | locus YDR318W, strain mcm21, hits give low values 1.03 | locus YDR334W, strain swr1, hits give low values 1.01 | locus YDR335W, strain msn5, hits give low values 0.999 | locus YDR388W, hits give low values 1.01 | locus YDR392W, strain spt3, hits give low values 1.03 | locus YDR502C, strain sam2, hits give low values 1.02 | locus YEL003W, strain gim4, hits give low values 1 | locus YEL037C, strain rad23, hits give low values 1.01 | locus YEL061C, strain CIN8 (second series), hits give low values 1.01 | locus YEL061C, strain CIN8, hits give low values 1.01 | locus YER015W, strain faa2, hits give low values 1.01 | locus YER016W, strain bim1, hits give low values 1 | locus YER110C, hits give low values 1.01 | locus YER111C, strain swi4, hits give low values 1 | locus YER155C, strain BEM2 (second series), hits give low values 1 | locus YER155C, strain BEM2, hits give low values 1.01 | locus YER167W, strain BCK2, hits give low values 1.01 | locus YFR010W, strain ubp6, hits give low values 1.01 | locus YGL078C, strain dbp3, hits give low values 1.02 | locus YGL086W, strain mad1, hits give low values 1.02 | locus YGL167C, strain pmr1, hits give low values 0.994 | locus YGL173C, strain kem1, hits give low values 0.996 | locus YGL227W, strain vid30, hits give low values 0.997 | locus YGL240W, strain doc1, hits give low values 1.01 | locus YGL248W, strain PDE1, hits give low values 0.993 | locus YGL253W, strain hxk2, hits give low values 0.999 | locus YGR078C, strain PAC10, hits give low values 1.03 | locus YGR135W, strain pre9, hits give low values 1.01 | locus YGR229C, strain SMI1, hits give low values 1.03 | locus YGR252W, strain gcn5, hits give low values 1.21 | locus YHR013C, strain ard1, hits give low values 1 | locus YHR027C, strain rpn1, hits give low values 0.988 | locus YHR030C, strain SLT2, hits give low values 1.01 and 0.985 | locus YHR079C, strain IRE1 (second series), hits give low values 1.01 | locus YHR079C, strain IRE1, hits give low values 0.99 | locus YHR094C, strain hxt1, hits give low values 1.01 | locus YHR129C, strain ARP1, hits give low values 1.01 | locus YHR142W, strain chs7, hits give low values 1 | locus YHR200W, strain rpn10, hits give low values 1.02 | locus YIL066C, strain RNR3, hits give low values 1.03 | locus YIL073C, strain SPO22, hits give low values 1.05 | locus YIL125W, strain kgd1, hits give low values 1 | locus YIR030C, strain dcg1, hits give low values 1.01 | locus YJL092W, strain hpr5, hits give low values 0.998 | locus YJL095W, strain BCK1 (second series), hits give low values 0.995 | locus YJL095W, strain BCK1, hits give low values 1.01 | locus YJL115W, strain asf1, hits give low values 1.01 | locus YJL129C, strain trk1, hits give low values 0.991 | locus YJL134W, strain LCB3, hits give low values 1.01 | locus YJL154C, strain vps35, hits give low values 1.01 | locus YJL164C, strain tpk1, hits give low values 1 | locus YJL166W, strain qcr8, hits give low values 1 | locus YJL168C, strain set2, hits give low values 1.01 | locus YJL187C, strain SWE1 (second series), hits give low values 1.02 | locus YJL187C, strain SWE1, hits give low values 0.999 | locus YJR043C, strain POL32, hits give low values 1.04 | locus YJR066W, strain TOR1, hits give low values 0.961

From PubChem BioAssay AID1159580 (chemical genetic matrix, 2015)
